Test results published in PubChem BioAssay AID1159580 (chemical genetic matrix, 2015).
Values joined by “and” are separate entries in the source; they are usually repeats but may differ in a detail not shown here. Identical values can stand only once. About 2,000 (36%) of roughly 5,500 compounds were called active. Another 18% or so got no clear call; they are omitted. Rule as the data show it: active = normalized growth mostly below about 0.91 (no sharp cut-off); inconclusive = no clear call, values can overlap the other calls; inactive = mostly above about 0.92. Some of the results follow.

Experiment: chemical genetic growth profiling, strain panel (AID 1159580);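 also: tested at 20 µM; growth read once vehicle control cultures reached saturation at 30 °C; 1 = growth at the plate median or of vehicle wells; lower values mean less growth of the strain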
Settings: S. cerevisiae deletion strains, growth OD

Measured: normalized growth

CCOC(=O)C(C)(C)Oc1ccc(Cl)cc1
inactive: locus YAL013W, strain DEP1, active compounds read low 1.01 and 0.989 | locus YAL021C, strain ccr4, active compounds read low 0.996 | locus YAL026C, strain drs2, active compounds read low 0.989 | locus YAL030W, strain snc1, active compounds read low 0.976 | locus YAL040C, strain CLN3, active compounds read low 0.985 | locus YBL061C, strain skt5, active compounds read low 0.978 | locus YBR009C, strain hhf1, active compounds read low 0.982 | locus YBR021W, strain FUR4, active compounds read low 0.988 | locus YBR023C, strain chs3, active compounds read low 0.985 | locus YBR171W, strain sec66, active compounds read low 0.973 | locus YBR229C, strain ROT2, active compounds read low 1.01 | locus YBR231C, strain swc5, active compounds read low 0.977 | locus YBR279W, strain paf1, active compounds read low 0.986 | locus YCL011C, strain gbp2, active compounds read low 0.991 | locus YCL016C, strain dcc1, active compounds read low 0.986 | locus YCL029C, strain bik1, active compounds read low 1 | locus YCL061C, strain MRC1, active compounds read low 0.98 | locus YCL069W, strain vba3, active compounds read low 0.981 | locus YCR088W, strain abp1, active compounds read low 0.984 | locus YDL005C, strain med2, active compounds read low 0.972 | locus YDL035C, strain GPR1, active compounds read low 1.01 | locus YDL040C, strain nat1, active compounds read low 0.979 | locus YDL074C, strain BRE1, active compounds read low 1.02 | locus YDL101C, strain DUN1, active compounds read low 0.999 | locus YDL134C, strain PPH21, active compounds read low 0.999 | locus YDL185W, strain tfp1, active compounds read low 1.01 | locus YDL192W, strain arf1, active compounds read low 1.01 | locus YDR001C, strain nth1, active compounds read low 0.983 | locus YDR069C, strain doa4, active compounds read low 0.984 | locus YDR101C, strain arx1, active compounds read low 0.99 | locus YDR137W, strain rgp1, active compounds read low 0.964 | locus YDR150W, strain NUM1, active compounds read low 1 | locus YDR159W, strain sac3, active compounds read low 0.945 | locus YDR162C, strain NBP2, active compounds read low 1.01 | locus YDR195W, strain ref2 0.954 | locus YDR297W, strain sur2, active compounds read low 0.982 | locus YDR318W, strain mcm21, active compounds read low 1 | locus YDR334W, strain swr1, active compounds read low 0.987 | locus YDR335W, strain msn5, active compounds read low 0.986 | locus YDR388W, active compounds read low 0.995 | locus YDR392W, strain spt3, active compounds read low 0.87 | locus YDR502C, strain sam2, active compounds read low 0.996 | locus YEL003W, strain gim4, active compounds read low 0.992 | locus YEL037C, strain rad23, active compounds read low 1.02 | locus YEL061C, strain CIN8 (second series), active compounds read low 0.981 | locus YEL061C, strain CIN8, active compounds read low 1.01 | locus YER002W, strain NOP16, active compounds read low 0.998 | locus YER015W, strain faa2, active compounds read low 0.971 | locus YER016W, strain bim1, active compounds read low 0.984 | locus YER110C, active compounds read low 0.992 | locus YER111C, strain swi4, active compounds read low 0.985 | locus YER155C, strain BEM2 (second series), active compounds read low 0.922 | locus YER155C, strain BEM2, active compounds read low 1 | locus YER167W, strain BCK2, active compounds read low 0.998 | locus YFR010W, strain ubp6, active compounds read low 1.01 | locus YGL078C, strain dbp3, active compounds read low 1.01 | locus YGL086W, strain mad1, active compounds read low 1 | locus YGL167C, strain pmr1, active compounds read low 0.975 | locus YGL173C, strain kem1, active compounds read low 0.984 | locus YGL227W, strain vid30, active compounds read low 0.975 | locus YGL240W, strain doc1, active compounds read low 0.949 | locus YGL248W, strain PDE1, active compounds read low 1.01 | locus YGL253W, strain hxk2, active compounds read low 1 | locus YGR078C, strain PAC10, active compounds read low 1.02 | locus YGR135W, strain pre9, active compounds read low 1 | locus YGR252W, strain gcn5, active compounds read low 0.993 | locus YHR013C, strain ard1, active compounds read low 1.02 | locus YHR027C, strain rpn1, active compounds read low 0.986 | locus YHR030C, strain SLT2, active compounds read low 1.01 and 0.939 | locus YHR079C, strain IRE1 (second series), active compounds read low 1 | locus YHR079C, strain IRE1, active compounds read low 0.946 | locus YHR094C, strain hxt1, active compounds read low 0.993 | locus YHR129C, strain ARP1, active compounds read low 1 | locus YHR142W, strain chs7, active compounds read low 0.993 | locus YHR200W, strain rpn10, active compounds read low 1 | locus YIL066C, strain RNR3, active compounds read low 1.01 | locus YIL073C, strain SPO22, active compounds read low 1.02 | locus YIL125W, strain kgd1, active compounds read low 0.998 | locus YIR030C, strain dcg1, active compounds read low 0.994 | locus YJL092W, strain hpr5, active compounds read low 0.978 | locus YJL095W, strain BCK1 (second series), active compounds read low 0.985 | locus YJL095W, strain BCK1, active compounds read low 0.986 and 0.943 | locus YJL115W, strain asf1, active compounds read low 0.965 | locus YJL129C, strain trk1, active compounds read low 0.973 | locus YJL134W, strain LCB3, active compounds read low 1 | locus YJL154C, strain vps35, active compounds read low 0.992 | locus YJL164C, strain tpk1, active compounds read low 0.985 | locus YJL166W, strain qcr8, active compounds read low 0.978 | locus YJL168C, strain set2, active compounds read low 0.997 | locus YJL187C, strain SWE1 (second series), active compounds read low 1.01 | locus YJL187C, strain SWE1, active compounds read low 0.97 | locus YJR043C, strain POL32, active compounds read low 1 | locus YJR066W, strain TOR1, active compounds read low 0.943
